Test results as given in ChEMBL document CHEMBL3433997, “St. Jude Leishmania screening dataset” (2016).

What was measured:
Assay type in all cases: functional
[1] = molecular target: Solute carrier family 2, facilitated glucose transporter member 1 (Homo sapiens) (UniProt P11166); assay: ST_JUDE_LEISH: Cytotoxicity at 2uM final concentration against transgenic Leishmania Mexicana promastigotes LmGLUT1 that are glucose transport deficient and complemented with the human glucose transporter GLUT1. Activity is measured by DNA content using SYBR green in vitro
Chain of Solute carrier family 2, facilitated glucose transporter member 1 (Homo sapiens) (P11166 whole entry): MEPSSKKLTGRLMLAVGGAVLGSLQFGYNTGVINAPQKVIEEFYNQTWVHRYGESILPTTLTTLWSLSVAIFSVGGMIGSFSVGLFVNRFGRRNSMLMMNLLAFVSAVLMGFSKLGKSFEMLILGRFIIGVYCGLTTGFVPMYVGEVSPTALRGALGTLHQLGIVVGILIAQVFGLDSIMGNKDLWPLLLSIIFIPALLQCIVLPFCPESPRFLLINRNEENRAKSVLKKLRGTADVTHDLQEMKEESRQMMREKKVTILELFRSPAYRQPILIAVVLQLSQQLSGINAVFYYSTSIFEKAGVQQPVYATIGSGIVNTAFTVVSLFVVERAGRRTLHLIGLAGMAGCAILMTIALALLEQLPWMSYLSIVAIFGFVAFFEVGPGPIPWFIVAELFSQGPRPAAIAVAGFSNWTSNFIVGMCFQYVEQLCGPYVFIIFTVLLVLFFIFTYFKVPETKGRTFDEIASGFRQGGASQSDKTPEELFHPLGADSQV

[2] = molecular target: Hexose transporter 1 (Plasmodium falciparum) (UniProt O97467); assay: ST_JUDE_LEISH: Cytotoxicity at 2uM final concentration against transgenic Leishmania Mexicana promastigotes LmPfHT that are glucose transport deficient and complemented with the Plasmodium falciparum hexose transporter. Activity is measured by DNA content using SYBR green in vitro
[3] = molecular target: Glucose transporter (Leishmania mexicana) (UniProt O61059); assay: ST_JUDE_LEISH: Cytotoxicity at 2uM final concentration against transgenic Leishmania Mexicana promastigotes LmGT2 that are glucose transport deficient and complemented with the L. Mexicana glucose transporter 2. Activity is measured by DNA content using SYBR green in vitro

Compound	inhibition [1] [%]	inhibition [2] [%]	inhibition [3] [%]
CN(C)CCNC(=O)c1csc(Nc2ccc(Cl)c(Cl)c2)n1	0.89	1.38	2.28
CN1CCN(Cc2cc3cc(NC(=O)/C=C/c4ccc(Cl)cc4)ccc3s2)CC1	4.5	0.55	1.01
COc1ccc(-c2ccc(NC(=O)c3ccc(Cl)cc3)cc2)cc1CN(C)CCO	4.1	3.45	-0.68
Cc1ccc(N2C(N)=NC(N)=NC2(C)C)cc1	2.52	2.98	2.39
CN1Cc2ccc(NS(=O)(=O)c3ccc(-c4ccoc4)cc3)cc2C1	-2.45	-1.72	-3.6
CNC(=O)C(NC(=O)c1ccccc1C(=O)OC)c1ccccc1 (stereo not given)	1.77	0.32	-2.13
CC(C)C(C)(C#N)NC(=O)CSc1nc2ccc([N+](=O)[O-])cc2s1 (stereo not given)	-0.35	0.01	-1.55
COc1ccc(CC(=O)Nc2ccc(Nc3nc(C)cc(N4CCCC4)n3)cc2)cc1	46	51.5	16.1
CC(C)c1ccc(NC(=O)c2ccc(CN3CCCN(Cc4cccc(O)c4)CC3)cc2)cc1	2.95	4.76	5.15
CC(C)(C)COc1ccc2c(N)n[nH]c2c1	-1.62	-1.52	-0.66
CCN1CCCC(CNC(=O)/C(=C/C=C/c2cc3cc(Cl)c(Cl)cc3[nH]2)OC)C1 (stereo not given)	-0.41	1.17	1.2
N#Cc1ccc2c(c1)CN(C1CCC(NC(=O)C3=Cc4cc(Cl)ccc4OC3)CC1)CCC2 (stereo not given)	8.34	6.19	5.6
Cc1cc(C(=O)Nc2ccc(-c3nc4ccccc4[nH]3)cc2)ccc1[N+](=O)[O-]	3.49	1.97	-1.54
CC(=O)/N=C1\N=C(NC(C)=O)NC(C)(C)N1OCCCOc1ccc(Cl)c(Cl)c1	1.53	1.27	1.47
Cc1cc(NC(=O)c2ccco2)ccc1OC1CCN(Cc2ccc(F)cc2)C1 (stereo not given)	0.1	0.21	0.41
FC(F)(F)c1ccc(CNCC2CCN(Cc3ccc4c(c3)OCO4)CC2)cc1	1.98	2.65	5.32
COc1cc2c(cc1OC)CN(CCCCc1ccc(NC(=O)c3cc(Cl)cc(Cl)c3)cc1)CC2	4.58	4.95	-0.56
C=CCC1OC(=O)c2cc(OC)cc(OC)c21 (stereo not given)	89.1	84.4	86.9
CCCNC[C@@H](O)[C@H](Cc1ccccc1)NC(=O)c1cc2c3c(c1)c(CC)cn3CCS(=O)(=O)N2C	-2.56	0.74	0.44
C#CC(C)(CO)N1CCCC1 (stereo not given)	1.89	4.77	1.64
Cc1ccc2c(c1C)NC(=O)C21NN=C(c2ccccc2)S1 (stereo not given)	-1.86	-1.15	-2.33
CC(C)(C)Cn1cc(-c2ccc(C(=O)NCCc3ccc(S(C)(=O)=O)cc3)cc2)c(N)n1.CC(C)(C)Cn1ncc(-c2ccc(C(=O)NCCc3ccc(S(C)(=O)=O)cc3)cc2)c1N	0.21	1.16	2.93
COc1cccc(-c2cccc(CNC3CCN(CC4Cn5c(=O)ccc6ccc(F)c4c65)CC3)c2)c1 (stereo not given)	6.16	2.1	1.71
O=c1cc(NCCCNCc2sc(Br)c(Br)c2Br)[nH]c2ccccc12	10.5	9.87	10.4

Compound	inhibition [1] [%]	inhibition [2] [%]	inhibition [3] [%]
O=C(Nc1ccc(OC2CCN(Cc3ccsc3)C2)c(Cl)c1)c1ccco1 (stereo not given)	0.28	1.35	0.21
Cn1c(NCc2cc(F)cc3c2OCOC3)nc2cc(Nc3ccnc(Nc4cccc(CS(C)(=O)=O)c4)n3)ccc21	-1.66	1.11	1.18
Cc1cc(N[C@@H](Cc2ccccc2)C(=O)NCc2cccc(F)c2)nc(NCCc2ccccc2)n1	5.82	4.21	2.48
CC(C)NCc1ccc(-c2cccc(CN3CCC(c4ccccc4)CC3)c2)c(C(=O)NCC2CCCCC2)c1	7.97	8.3	8.2
Cc1csc(-c2nc(NCCc3c(C)noc3C)ncc2-c2ccsc2)n1	8.17	11.5	10.2
COc1ccc(-c2cccc(NC(=O)c3cccc(C#N)c3)c2)cc1CN1CCN(C)CC1	4.2	2.19	3.24
CCCN1CCC=C(c2cccc(Nc3nccc(Nc4cc(OC)ccc4C)n3)c2)C1	11.2	11.9	10
COc1ccccc1CCCN1C(=O)C(c2ccccc2)(c2ccccc2)N=C1N	4.43	0.97	1.36
COc1cccc(CCNCCCCCCNCCc2ccc(Cl)cc2)c1	2.26	2.74	2.55
Cc1cc(N[C@@H](Cc2ccccc2)C(=O)NCc2cccc(F)c2)nc(NCCc2cccnc2)n1	10.4	12.9	12.3
CC(C)(C)C1CCc2onc(C(=O)Nc3cc(Cl)ccc3O)c2C1 (stereo not given)	7.15	5.86	4.8
O=C(N[C@@H](CC1CCCCC1)C(=O)NC1CCCc2ccccc21)c1ccc(O)c(-c2cccc(C(F)(F)F)c2)c1 (stereo not given in full)	4.07	1.73	2.66
O=C(Nc1ccc(Cl)c(Cl)c1)Nc1ccc(F)c([N+](=O)[O-])c1	-2.06	0.4	-2.36
Nc1cccc(CNCc2ccc(-c3ccc(-c4nc5cc(C(F)(F)F)ccc5[nH]4)s3)cc2)c1	2.29	1.24	0.65
Cc1cn(CC(=O)Nc2cccc(-c3cccc(-c4nc5cc(C(F)(F)F)ccc5[nH]4)c3)c2)c(=O)[nH]c1=O	9.16	8.95	4.55
CN(CCN1CCC(c2c[nH]c3ccccc23)CC1)C(=O)OCCCCCNC(=O)/C=C/c1ccc(Cl)c(Cl)c1	9.15	10.3	8.82
Cc1cc(C(=O)NC2CCN(CC3(c4ccccc4)CCCCC3)CC2)on1	1.62	0.59	-0.45
COc1ccc(NS(=O)(=O)c2cccc(C(=O)Nc3ccc(C(F)(F)F)cc3)c2)cc1N1CCN(CC(C)C)CC1	7.82	4.29	6.21
O=[N+]([O-])c1cccc(NC(=S)N2CCCN(Cc3ccc(C(F)(F)F)cc3)CC2)c1	2.92	4.79	3.25
CCc1c(C(=O)NC2CCC(N3CCC(c4ccccc4OC)CC3)CC2)[nH]c2ccc(Br)cc12 (stereo not given)	0.33	-0.12	-0.91
O=C(NCC1COc2ccccc2O1)c1cnc2c(c1)nc(-c1c[nH]c(-c3ccccc3)n1)n2CCSCc1c(F)cccc1Cl (stereo not given)	4.51	3.79	3.91
CCc1cc(-c2n[nH]c(C(F)(F)F)c2-c2ccccc2)c(O)cc1OC	2.03	1.54	2.44
COC(=O)c1ccc(C2OC3(C(=O)c4ccccc4C3=O)C(OC)=C2Cl)cc1C(C)=O (stereo not given)	-2.44	-0.79	-0.7
Brc1cc2c(cc1C=NNc1nc(=Nc3ccccc3)[nH]c(=Nc3ccccc3)[nH]1)OCO2	3.97	3.42	-2.12

Compound	inhibition [1] [%]	inhibition [2] [%]	inhibition [3] [%]
Cc1cccc(NC(=O)c2ccc(C(=O)NC3CCN(CC4CCCCC4)C3)cc2)c1 (stereo not given)	5.04	3.98	-1.15
CN1CC[C@@H](Oc2cc(CNC(=O)c3ccc(-c4ccc(Cl)cc4)s3)ccc2C(F)(F)F)C1	-1.97	-1.98	-1.59
CCc1c(CCNCCCCCCNCCc2ccc([N+](=O)[O-])cc2)ccc(O)c1O	-1.33	-0.9	0.31
COc1cc(C)nc2ccc(NC(=O)c3cc([N+](=O)[O-])cc([N+](=O)[O-])c3)cc12	2.43	0.24	3.33
O=C(Nc1cccc(N2CCC(NCc3cccnc3)CC2)c1)c1cccc(C(F)(F)F)c1	1.16	1	-0.6
CCC(Cc1ccccc1)c1cc(O)c(Cc2ccc(-c3ccccc3)cc2)c(=O)o1 (stereo not given)	2.42	2.07	0.95
CC(CN(C)C)C(=O)Nc1ccc(-c2ccc(-c3nc4cc(C(F)(F)F)ccc4[nH]3)cc2)cc1 (stereo not given)	12.9	11.6	9.66
Cn1cncc1C(=O)Nc1ccc(-c2ccc(-c3nc4cc(C(F)(F)F)ccc4[nH]3)cc2)cc1	20.8	15	4.64
O=c1ccc2ccc(F)cc2n1CCN1CCC(NCc2ccc(-c3ccccn3)s2)CC1	4.21	3.12	-0.91
CCOc1ccc2[nH]c(-c3ccccc3)cc(=NN=Cc3ccncc3)c2c1	1.66	4.54	-0.25
CC(C)CNCc1cccc(-c2cccc(CN(CCN(C)C)C(=O)Nc3ccccc3)c2)c1	2.46	4.17	0.55
O=C(C=Cc1ccc(Cl)c(Cl)c1)NCCCCCN1CCCC(CCCNS(=O)(=O)c2cccc3cccnc23)C1 (stereo not given)	5.85	5.36	-0.71
COc1ccc(CN(C)CCCOc2ccc(NC(=O)C=Cc3ccc(C(C)(C)C)cc3)cc2)cc1OC	13.9	9.61	9.75
CC(C)c1cccc(C(NC(=O)[C@H]2Cc3ccccc3CN2C(=O)c2cccc(N3CCOCC3)c2)C2CCCC2)c1 (stereo not given in full)	1	0.21	0.64
O=C(Nc1ccc(OC2CCN(Cc3ccccc3)CC2)c(Cl)c1)c1ccsc1	2.2	2.35	2.24
CN1CCN(c2ccnc3ccc(NC(=O)Nc4ccc5c(c4)CCCC5=O)cc23)CC1	0.37	1.11	1.66
C=C[C@]1(C)C[C@@H](OC(=O)NC(=O)C2CCN(C(=O)CSc3ccccc3)CC2)[C@]2(C)[C@H](C)CC[C@]3(CCC(=O)[C@H]32)[C@@H](C)[C@@H]1O	10.2	11.6	5.56
c1cc(CNC2CCCC2)cc(-c2ccc(CNc3ccc4ncccc4c3)cc2)c1	-0.78	0.28	-2.51
OCC1CCN(Cc2ccc(-c3cccc(-c4nc5cc(C(F)(F)F)ccc5[nH]4)c3)cc2)CC1	-1	1.12	7.35
O=C(NCCOc1ccccc1)[C@H](Cc1ccccc1)Nc1ccnc(NCC2CCCCC2)n1	2.23	1.21	0.92
CCNc1cc(C(=O)N[C@@H](Cc2ccccc2)[C@H](O)CNCC(C)C)cc(N2CCCC2=O)c1	2.24	1.42	-1.69
Cc1[nH]c(C)c(-c2ccc(-c3ccccc3Cl)nc2)c(=O)c1Cl	3.05	3.94	3.11
